Data: PubChem BioAssay (NCI)
Compounds without any hit were thinned out: in the full panel of roughly 83,000, 20% have a hit.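 Assay: single dose, 48 h. Readout: percent growth (0 = no net growth; negative = cell death). Active: <10.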 The source made the active and inactive calls.

Assays:
Assay in all cases: NCI-60 one-dose screen, 48 h (100 = growth as untreated, 0 = no growth, -100 = all killed)
[1] = test system: HT29 colon; settings: 10 µM unless noted
[2] = test system: SNB-75 CNS; settings: 10 µM unless noted
[3] = test system: SNB-19 CNS; settings: 10 µM unless noted
[4] = test system: U251 CNS; settings: 10 µM unless noted
[5] = test system: PC-3 prostate; settings: 10 µM unless noted
[6] = test system: SK-MEL-5 melanoma; settings: 10 µM unless noted
[7] = test system: UACC-62 melanoma; settings: 10 µM unless noted
[8] = test system: LOX IMVI melanoma; settings: 10 µM unless noted
[9] = test system: SK-MEL-28 melanoma; settings: 10 µM
[10] = test system: SK-MEL-2 melanoma; settings: 10 µM unless noted
[11] = test system: SN12C renal; settings: 10 µM unless noted
[12] = test system: UO-31 renal; settings: 10 µM unless noted
[13] = test system: TK-10 renal; settings: 10 µM unless noted
[14] = test system: ACHN renal; settings: 10 µM unless noted
[15] = test system: CAKI-1 renal; settings: 10 µM unless noted
[16] = test system: A498 renal; settings: 10 µM unless noted
[17] = test system: CCRF-CEM leukemia; settings: 10 µM unless noted
[18] = test system: MOLT-4 leukemia; settings: 10 µM unless noted
[19] = test system: SR leukemia; settings: 10 µM unless noted

Measured: growth

Nc1ccn(C2O[C@H](CO)[C@@H](O)[C@H]2O)c(=O)n1 (some centres undefined)
inactive: [1] 106% | [2] 76.9% | [3] 101% | [4] 48.9% | [5] 85.6% | [6] 89.9% | [7] 95.9% | [8] 75.5% | [9] 76.4% | [10] 110% | [11] 54.9% | [12] 100% | [13] 125% | [14] 79.5% | [15] 91.3% | [16] 106% | [17] 29.2% | [18] 57.1%
active: [19] 2.99%

Clc1ccc(Nc2nnc(-c3ccc4c(c3)OCO4)o2)cc1
inactive: [1] 95% | [2] 121% | [3] 99% | [4] 102% | [5] 107% | [6] 104% | [7] 88.9% | [8] 89.9% | [9] 114% | [10] 102% | [11] 96.6% | [12] 86.9% | [13] 94.6% | [14] 102% | [15] 98.4% | [16] 97.5% | [17] 100% | [18] 82.7% | [19] 83.4%

NC(CCl)=NCCC[C@H](N)C(=O)O
inactive: [1] 105% | [2] 89.6% | [3] 97.3% | [4] 97.4% | [5] 76% | [6] 93.1% | [7] 91.5% | [8] 96.3% | [9] 107% | [10] 93.3% | [11] 93.3% | [12] 85.2% | [13] 96.7% | [14] 105% | [15] 97.2% | [16] 102% | [17] 94.6% | [18] 104% | [19] 93.5%

c1ccc(-c2ccc(-c3nc4ccccc4[nH]3)cc2)cc1
inactive: [1] 52.9% | [2] 55.4% | [3] 106% | [4] 90.6% | [5] 76.8% | [6] 100% | [7] 103% | [8] 84.1% | [9] 93.2% | [10] 101% | [11] 92.9% | [12] 67.4% | [13] 84.7% | [14] 90.7% | [15] 93.6% | [16] 88.6% | [17] 38.4% | [18] 56.9% | [19] 58.8%

CC1(C)CC2(C)OC2C2(C1)N=NC(=Nc1ccccc1)O2 (centres undefined)
inactive: [1] 25.1% | [2] 84.8% | [3] 86% | [4] 84.4% | [5] 62.5% | [6] 61.5% | [7] 73.1% | [9] 70.3% | [10] 76.6% | [11] 61.9% | [12] 20.8% | [13] 13.6% | [14] 21.2% | [15] 57.4% | [16] 125% | [17] 10.7% | [18] 19.9% | [19] 11.3%
active: [8] -51.9%

CCOc1ccccc1CN1CCc2nc3cc(C(C)(C)C)[nH]n3c(=O)c2C1
inactive: [1] 94.8% | [2] 105% | [3] 94.8% | [4] 104% | [5] 109% | [6] 101% | [7] 102% | [8] 96.7% | [9] 112% | [10] 98.3% | [11] 104% | [12] 93.4% | [13] 97.6% | [14] 95.4% | [15] 99.9% | [16] 101% | [17] 91.8% | [18] 94.7% | [19] 88.5%

COc1ccc(-c2nsc3c2NC(=O)CC3c2ccc3c(c2)OCCO3)cc1 (centres undefined)
active: [1] -0.622%
inactive: [2] 35.1% | [3] 56.8% | [4] 24.3% | [5] 23.6% | [6] 27% | [7] 32.2% | [8] 44.3% | [9] 43.1% | [10] 57.5% | [11] 44.4% | [12] 53.6% | [13] 43.4% | [14] 46% | [15] 38.6% | [16] 19% | [17] 14% | [18] 28.3% | [19] 28.9%

Nc1nc(Nc2cccc(F)c2)nc2ccccc12
active: [1] 6.89%
inactive: [2] 56.1% | [3] 57.5% | [4] 38% | [5] 44.3% | [6] 16% | [7] 41.3% | [8] 17.2% | [9] 44.4% | [10] 50.6% | [11] 34.2% | [12] 23.7% | [13] 29.9% | [14] 44.8% | [15] 38.3% | [16] 43.9% | [17] 26.2% | [18] 39.5% | [19] 13.2%

Brc1ccc(Nc2nc3ccccc3nc2Nc2ccc(Br)cc2)cc1
active: [1] -46.1% | [2] -7.54% | [4] -58.5% | [5] -0.436% | [6] -85.6% | [7] -16.2% | [8] -87% | [9] -44.2% | [10] -58% | [11] -9.63% | [12] -25.7% | [13] -55.4% | [14] 4.91% | [15] -16.3% | [16] -18.1% | [17] -15% | [18] -21.4% | [19] -23.5%
inactive: [3] 16.6%

Cc1ccc(CN2CCC(C(=O)Nc3ccc(-c4cc5ccccc5[nH]4)cc3)CC2)o1
inactive: [1] 57.1% | [2] 100% | [3] 80% | [4] 39.8% | [6] 50.4% | [7] 72.1% | [8] 42.2% | [9] 85.1% | [10] 88.4% | [11] 60.7% | [12] 47.5% | [13] 73% | [14] 44.3% | [15] 71.7% | [19] 14.1%
active: [5] 2.12% | [16] 4.02% | [17] 8.89% | [18] -4.18%

CC1=C(CC(=O)c2cccc([N+](=O)[O-])c2)C(=O)c2ccccc2C1=O
active: [2] -84.6% | [4] -81% | [6] 4.78% | [7] -50.8% | [8] -51.9% | [9] -89.9% | [10] -36.2% | [11] -36% | [12] -64.3% | [13] -43.1% | [15] -28.1% | [17] 4.59% | [19] -46.1%
inactive: [1] 106% | [3] 13% | [5] 42.8% | [14] 13.8% | [16] 68% | [18] 36.5%

COc1ccc(Cn2c(Br)c3c(c2-c2cc(OC)c(OC)c(OC)c2)CCc2sc(NC(=O)c4ccc(OC)cc4)nc2-3)cc1
inactive: [1] 101% | [2] 82.4% | [3] 98.5% | [4] 98.6% | [5] 84.2% | [6] 86.7% | [7] 94.9% | [8] 92.5% | [9] 105% | [10] 96.7% | [11] 85% | [12] 47.4% | [13] 110% | [14] 97.5% | [15] 78% | [16] 86.7% | [17] 79% | [18] 75.7% | [19] 76.2%

CCc1ccc(CNCC(O)c2ccccc2)cc1 (centres undefined)
inactive: [1] 28.7% | [2] 61.8% | [3] 79.7% | [4] 60% | [5] 52.7% | [6] 68.6% | [7] 84.5% | [8] 68.7% | [9] 74.7% | [10] 90.9% | [11] 76.4% | [12] 34.6% | [13] 80.7% | [14] 72.2% | [15] 66.4% | [16] 67.8% | [17] 28.7% | [18] 19.2%
active: [19] 3.88%

COc1ccc(C(=O)C2CC2c2ccc(Cl)cc2)cc1 (centres undefined)
active: [17] 9.89%
inactive: [1] 104% | [2] 75.6% | [3] 117% | [4] 82.4% | [5] 72.5% | [6] 96.7% | [7] 84.9% | [8] 91.1% | [9] 107% | [10] 89% | [11] 85% | [12] 64.4% | [13] 103% | [14] 78.6% | [15] 87.9% | [16] 114% | [18] 41.2% | [19] 77.8%

Cc1ccc(C(=O)c2oc3ccc4c(C)cc(=O)oc4c3c2C)cc1
active: [5] 7.34% | [6] -56.6% | [12] 9.48% | [18] 7.13%
inactive: [1] 14.3% | [2] 67.8% | [3] 41.4% | [4] 18.6% | [7] 29.4% | [8] 33.2% | [9] 51.4% | [10] 32.1% | [11] 30.5% | [13] 27.2% | [14] 32.9% | [15] 15.2% | [16] 32.3% | [17] 17.1% | [19] 12.7%

COc1ccc(/C=C/C(=O)c2ccc3cc(OC)c(OC)cc3c2)cc1OC
active: [1] 6.78% | [8] 6.59% | [19] 3.83%
inactive: [2] 49.7% | [3] 71.9% | [4] 22.8% | [5] 42% | [6] 36.7% | [7] 57.6% | [9] 96.3% | [10] 83.6% | [11] 32.2% | [12] 27.7% | [13] 65.1% | [14] 55.4% | [15] 30.2% | [16] 70.9% | [17] 32.8% | [18] 30.7%
